From PubChem
Vaccinia Venus – inhibitors of vaccinia virus (Venus reporter). Vaccinia virus Venus reporter expression, fluorescence. Potency, µM (doses to about 36.5 µM), inactives show at the top dose activity change, negative = inhibition, actives largely listed as inhibitors. 330,000 tested, 0.46% active; calls by dose curve; tested in A549 cells; further: on the % scale 0 is the no-effect control and ±100 the full control effect; nearly all actives have a fitted effect of over 30% in size
Pf growth 48h – inhibits P. falciparum growth in the first generation, 48 h | Potency, µM (highest dose often 28.7 µM), for the others: top-dose activity change, negative = inhibition, hits mostly inhibitors | AID 504832 | 310,000 tested, 5.9% active | P. falciparum luciferase growth in erythrocytes, 48 h; further: on the % scale 0 is the no-effect control and ±100 the full control effect
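A one-generation exposure of luciferase-tagged malaria parasites in RPMI 1640/Albumax erythrocyte culture, 37 C and 5% CO2. Inhibition is inferred from decreased luminescence after adding detection reagent.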
NS1 function inh – blocks influenza NS1 protein function. Potency, µM (series often up to 46.1 µM), for the others: at the top dose activity, positive = more growth. 270,000 tested, 0.4% active; calls by dose curve; further: actives are rising curves; nearly all actives have a fitted effect of over 50% in size
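Recovery from NS1-induced slow growth read by OD600 in budding yeast switched to galactose assay medium (pH 6.0, -URA) at 1:100 dilution. Compound 23 nl per well; the matching strain lacking NS1 serves as control.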
Pf growth 96h – P. falciparum growth inhibition at 96 hours; P. falciparum luciferase reporter growth, 96 h; Potency, µM (titrated, usually from 28.7 µM), for the others: at the highest dose activity change, negative = inhibition, usual class: inhibitors; 320,000 tested, 6.9% active; AID 504834; further: on the % scale 0 is the no-effect control and ±100 the full control effect
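Infected RBCs, 2% Hct / 0.05% parasitemia final; luciferase-reporter P. falciparum; cpd 96 h, 37 C, 5% CO2; luciferase detection reagent; luminescence.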
HCV inhibitor – inhibitors of hepatitis C virus infection; Huh7.5.1 HCVcc-Cre infection, luciferase reporter, 44 h; Potency, µM (top dose mostly 41.8 µM), inactives show top-dose activity change, negative = inhibition, actives largely listed as inhibitors; 340,000 tested, 3.4% active; further: on the % scale 0 is the no-effect control and ±100 the full control effect
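Infectious HCV cell culture screen: compound-treated cells (1,000/well, pre-plated 4 h) are infected with HCVcc-Cre at roughly 0.5 moi and grown 44 h. Infection is quantified by luciferase signal after 15 min substrate incubation at room temperature.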
Vaccinia mCherry – inhibitors of vaccinia virus infection (mCherry reporter signal); Vaccinia virus mCherry reporter infection, fluorescence; 310,000 tested, 0.63% active; Potency, µM (top dose mostly 36.5 µM), for inactives: top-dose activity change, negative = inhibition, actives largely listed as inhibitors; calls by dose curve; tested in A549 cells; further: on the % scale 0 is the no-effect control and ±100 the full control effect; nearly all actives have a fitted effect of over 35% in size
* marks the source's active call; other numbers are inactive results; i = inactive; u = inconclusive; x = no result shown; [ ] = dose if it differs, or a comment. An excerpt weighted towards active compounds, which were near 11% of everything screened. Unless noted, the call rests on the fitted dose curve; in most records, active means well fitted inhibition curve with a large enough effect; inconclusive means small, poorly fitted or top-dose-only effect, or another doubt; inactive means no such curve, though single readings can be large or run the other way. Potency means the concentration at half of the fitted maximal effect.

SMILES	Vaccinia Venus	Pf growth 48h	NS1 function inh	Pf growth 96h	HCV inhibitor	Vaccinia mCherry
COc1cccc(-c2nnn(CCC(=O)O)n2)c1	x	8.0%	-4.8%	u	16.4%	x
CC(C)Oc1ccc(C(=O)OCC(=O)NCCNC(=O)COC(=O)c2ccc(OC(C)C)cc2)cc1	x	u	2.3%	13.1µM*	-5.0%	x
CCOC(=O)CC(=O)CSc1nc2ccccc2c(=O)n1CCc1ccccc1	1.5%	x	x	x	x	-3.9%
O=C(C(Sc1ccccc1)c1ccccc1)N1CCN(c2ccccc2)CC1 (stereo not drawn)	-24.0%	u	-2.9%	u	2.9%	-17.8%
CC(=O)N(/N=C/c1cccc(C)c1)c1nc(-c2ccc(Br)cc2)cs1	-17.3%	u	-1.4%	11.7µM*	8.6%	-18.4%
Cc1nn(-c2ccccc2)c(C)c1C(=O)OCC(=O)Nc1ccccc1F	x	89.5%	x	117.9%	u	x
CN(c1ccccc1)S(=O)(=O)c1cccc(NC(=O)c2nn(C)c(=O)c3ccccc23)c1	x	u	x	u	4.47µM*	x
COc1ccc(CNn2c(C)nc3ccccc3c2=O)cc1	-18.5%	1.8%	-48.7%	-1.8%	-26.2%	u
COCCn1c(SCC(=O)Nc2ccc(S(=O)(=O)N3CCOCC3)cc2)nc2ccccc21	x	10.4µM*	-20.9%	46.8%	-27.9%	x
Cc1ccc(-c2nc3c(c(SCC(=O)N4CCCC4)n2)COC(C)(C)C3)cc1	-29.1%	x	x	x	x	-26.1%
CC1(C)c2ccccc2N2CC(=O)NC21/C=C/c1ccco1 (stereo not drawn)	1.2%	u	u	u	-15.1%	x
COc1ccc(S(=O)(=O)N2CCN(C(=O)CCOc3ccccc3)CC2)cc1OC	x	u	x	-17.2%	-6.5%	x
CN1CCN(C(=O)c2cc3nc(-c4ccc(F)cc4)cc(C(F)(F)F)n3n2)CC1	-13.5%	x	-0.3%	u	u	x
Cc1ccc(Nc2ncnc3nc[nH]c23)cc1	-20.7%	x	x	x	x	-7.9%
CC1(C)Cc2c(C#N)c(SCC(=O)O)nc(N3CCOCC3)c2CO1	-18.8%[7.34 µM]	x	x	x	7.9%	i[7.34 µM]
COC(=O)c1ccc(C2c3[nH]c4ccccc4c3C[C@H]3C(=O)N(C4CC4)CC(=O)N23)cc1 (stereo partly drawn)	x	u	4.0%	u	-6.0%	x
CN1c2ccc([N+](=O)[O-])cc2CC2(C(=O)NC(=O)N(c3ccccc3)C2=O)C1c1ccccc1 (stereo not drawn)	-8.7%	3.29µM*	23.8%	2.94µM*	11.4%	i
C=C(CC)C(=O)c1ccc(OCC(=O)O)c(Cl)c1Cl	u	u	-56.2%	14.7µM*	26.0%	u
Cc1cc(OCC(=O)NNC(=O)c2cnccn2)cc(C)c1Cl	x	u	-22.9%	11.7µM*	-29.8%	x
COc1ccc(N2C(=O)CC(NNC(=O)c3ccco3)C2=O)cc1 (stereo not drawn)	-12.4%	8.7%	x	3.0%	1.9%	i
COc1ccc(NC(=O)c2cc(-c3cc(Cl)ccc3C)n[nH]2)cc1OC	-13.3%	x	x	x	x	i
Cc1ccc2nc3c(c(Nc4ccc5c(c4)OCCO5)c2c1)CCC3	u	4.15µM*	-26.4%	u	u	u
C/C(=N/NC(=O)CNC(=O)c1ccccn1)c1ccccc1	x	81.4%	3.5%	124.0%	7.0%	x
CC1O[C@@H](O[C@@H]2C(O)C[C@H](O[C@@H]3C(O)C[C@@H](OC4CC[C@@]5(C)C6CC(O)[C@@]7(C)C(C8=CC(=O)OC8)CC[C@@]7(O)C6CC[C@@H]5C4)OC3C)OC2C)CC(O)[C@H]1O (stereo partly drawn)	1µM*	x	x	x	x	1µM*
COc1ccccc1NS(=O)(=O)c1cccc(C(=O)N/N=C2\CC(=O)CC(C)(C)C2)c1	-3.2%	13.1µM*	0.1%	u	-2.0%	-17.4%
O=C1CSC(c2ccc([N+](=O)[O-])cc2)N1c1ccccc1 (stereo not drawn)	-3.9%	x	3.9%	u	6.1%	-12.3%
COc1ccc(-n2nc(C(=O)NCC(=O)Nc3cc(OC)c(OC)c(OC)c3)c3ccccc3c2=O)cc1Cl	4.6%	u	3.8%	11.2%	u	-7.6%
O=C(N/N=C/c1ccc(-c2ccc([N+](=O)[O-])cc2)o1)C(O)c1ccccc1 (stereo not drawn)	-6.4%	-2.1%	-21.7%	-5.4%	u	u
CN(Cc1ccccc1)c1nc2c(c(=O)n(C)c(=O)n2C)n1CCSc1ncccn1	-4.2%	10.4µM*	-4.3%	u	-16.9%	-3.4%
